High-throughput results as filed in PubChem.
IL1B secr inh: inhibitors of inflammasome signaling (IL-1 beta secretion). THP-1 LPS/ATP IL-1B secretion, AlphaLISA, 16 h; hits give low values. 360,000 compounds, 4.7% hits. activity change, % at 57.5 µM; in the data active = activity change below about -50%; inconclusive = mostly about -30% to -49%; also: % is scaled to controls: 0 for no effect and ±100 for the full control effect
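THP-1 cells pretreated 1 hr with compounds (up to 57.5 uM final), then stimulated with LPS (250 ng/mL final) plus ATP (1.25 mM final); secreted IL-1B measured by AlphaLISA after 16 hr, decreased signal indicating inhibition.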
SW480 rerep: DNA re-replication induction in SW480 cells. SW480 DNA re-replication, Hoechst DNA content imaging, 48 h. Potency, µM (titrated, usually from 46.1 µM), for the others: at the top dose re-replication activation, most hits filed as activators. 340,000 compounds, 1.8% hits. AID 624297; also: potency is read from the fitted curve at half-maximal effect; % of control where 0% means no effect; nearly all actives have a fitted effect of over 55% in size
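SW480 cells exposed to compounds for 48 hr at 37 C, 5% CO2, then Hoechst-stained 40 min. Nuclear DNA content imaged by fluorescence scanning (405 nm excitation, 500-530 nm emission); re-replication scored as increased high-intensity nuclei.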
TDP1 cell noCPT: qHTS for Inhibitors of human tyrosyl-DNA phosphodiesterase 1 (TDP1): qHTS in cells in absence of CPT; DT40 Tdp1-/- hTDP1 cells, no CPT, ATP luminescence, 48 h; Potency, µM (highest dose often 46.2 µM), for inactives: at the top dose activity change, negative = growth inhibition, most hits filed as inhibitors; 420,000 compounds, 15% hits; AID 686978, 2013; also: potency is read from the fitted curve at half-maximal effect; % is scaled to controls: 0 for no effect and ±100 for the full control effect; nearly all actives have a fitted effect of over 55% in size
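Growth of hTDP1-complemented DT40 Tdp1-knockout cells is measured by ATP luminescence after at least 48 hr compound exposure at 37 °C, with DMSO substituting for the 20 nM CPT used in the parallel screen.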
TDP1 cell CPT: DT40-hTDP1 cell growth loss with CPT; chicken DT40 Tdp1-/-;hTDP1 cells + 20 nM CPT, ATP luminescence, 48 h; Potency, µM (titrated, usually from 46.2 µM), for inactives: at the top dose activity change, negative = growth inhibition, usual class: inhibitors; 420,000 compounds, 12% hits; also: potency is read from the fitted curve at half-maximal effect; % is scaled to controls: 0 for no effect and ±100 for the full control effect; nearly all actives have a fitted effect of over 55% in size
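Cell growth measured by CellTiter-Glo luminescence after a minimum 48 h, 37 C compound exposure with 20 nM CPT in Tdp1-knockout DT40 cells stably expressing hTDP1, seeded 400/well; qHTS titration format.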
BCR signal inh: chronic active BCR signaling inhibition. ABC-DLBCL IkBa-CBG/CBR reporter, luminescence ratio, 4 h. Potency, µM (top dose mostly 46.1 µM), for inactives: top-dose activity change, negative = inhibition, hits mostly inhibitors. 340,000 compounds, 0.05% hits. AID 493014; active = well fitted inhibition curve with a large enough effect in the signal ratio, with a control signal flat, not every such curve was filed as active; inconclusive = small, poorly fitted or top-dose-only effect, or effect the other way, or a change in a side signal; the % refers to the signal ratio;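 also: potency is read from the fitted curve at half-maximal effect; plate controls were basal doxycycline-induced cells for no effect and cells given 10 µM MG132 for full effect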
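Compounds up to 46 uM were incubated four hours with TMD8 cells whose green CBG68 luciferase is fused to IkappaBalpha; red CBR luminescence normalised the signal, and concentration-effect curves were fitted to fusion, red and ratio data.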
MCF10A rereplic: induces DNA re-replication in MCF 10a normal breast cells. AID 624296. MCF 10A DNA re-replication, Hoechst nuclear intensity, 48 h. Potency, µM (top dose mostly 46.1 µM), for inactives: at the highest dose activity, positive = re-replication, usual class: activators. 350,000 compounds, 2.9% hits; also: potency is read from the fitted curve at half-maximal effect; % of control where 0% means no effect; nearly all actives have a fitted effect of over 50% in size
Active calls of the source: *; ? = inconclusive; · = not tested or not shown; [ ] = dose if it differs, or a comment. Most compounds without a hit are left out; they make up all but 19% or so of the library. Unless noted, calls follow the shape of the dose curve; as a rule, active = well fitted curve in the direction sought with a large enough effect; inconclusive = small, poorly fitted or top-dose-only effect, or another doubt; inactive = no such curve, though single readings can be large; an effect the other way counts as inactive or inconclusive.

SMILES | IL1B secr inh | SW480 rerep | TDP1 cell noCPT | TDP1 cell CPT | BCR signal inh | MCF10A rereplic
COc1ncc2nc(-c3ccc(F)cc3)c(=O)n(C3CC3)c2n1 | · | · | 46% | 11% | · | ·
COc1ccc(-c2csc(N3CCN(S(=O)(=O)c4ccc5c(c4)NC(=O)CO5)CC3)n2)cc1 | -14 | 9.2µM* | ? | ? | -2% | 33%
CC1(C)CC(=O)C2=C(C1)c1c(ccc3ccccc13)NC2c1ccc(Br)o1 (configuration not stated) | ? | 21% | 21µM* | ? | 1% | 21%[9.22 µM]
COc1ccc(S(=O)(=O)N2CCN(C(=O)Cc3ccsc3)CC2)cc1 | -6 | 0% | ? | -17% | 6% | 8%
Cc1ccc(S(=O)(=O)Nc2cccc(C(=O)NC3CCN(Cc4ccccc4)CC3)c2)cc1F | -66* | ? | 16µM* | ? | -1% | ?
O=C(c1cc(COc2cccc(C(F)(F)F)c2)on1)N1CCc2ccccc2C1 | 0 | -1% | -19% | ? | · | 20%
Cc1nn(Cc2c(F)c(F)c(F)c(F)c2F)c(C)c1NC(=O)c1nn(C)c(C)c1Br | 0 | -3% | ? | ? | 3% | 16%
COc1ccc(C(c2nnnn2Cc2ccccc2)N2CCN(c3nc4ccccc4s3)CC2)cc1OC (configuration not stated) | -8 | ? | 18µM* | ? | 16% | ?
COc1ccc2cc3c(N)nn(C(=O)c4ccccc4Cl)c3nc2c1 | -65* | 4.1µM* | ? | 1.6µM* | ? | 23%
CCCCn1nnnc1C(c1ccccc1)N1CCN(c2ccc(OC)cc2)CC1 (configuration not stated) | 0 | · | ? | ? | · | ·
CCOc1ccc(NC(=O)CSc2nccn(-c3ccc4c(c3)OCCO4)c2=O)cc1 | 8 | -6% | 15µM* | -27% | -1% | 2%
CCCCn1c(-c2ccc(S(=O)(=O)N3CCOCC3)cc2)csc1=Nc1ccccc1 | · | · | 15µM* | 13µM* | · | ·
CCC1CCCCN1C(=O)CSc1nnc(-c2ccc(Cl)s2)o1 (configuration not stated) | 1 | -12% | -27% | -15% | 1% | 0%
Cn1nc(C(=O)Nc2ccccc2Cl)cc1C(=O)Nc1ccccc1Cl | -55* | 4% | ? | ? | · | ?
CCN(CC(=O)NC(C)(C)C)C(=O)CCl | -55* | ? | 13µM* | 21µM* | -10% | 13%
CC1(C)OC(=O)C2=C(C[C@@H](CCC(F)(F)F)O[C@H]2c2ccc(F)cc2)O1 | -5 | · | 5% | 5% | · | ·
CCOc1ccc(C(=O)NC(=S)Nc2ccccn2)cc1[N+](=O)[O-] | 26 | -4% | ? | ? | ? | 18%
Cc1cc(C)c2c(c1)/C(=c1/sc3n(c1=O)CN(c1ccccc1)CN=3)C(=O)N2 | -9 | -17% | 16µM* | 10µM* | 6% | -7%
CNC(=O)C1CCC(Cn2c(=O)c3sccc3n(CC(=O)N3CCCC(C)C3)c2=O)CC1 (configuration not stated) | · | · | 3% | -4% | · | ·
Cc1cc(N/N=C/c2ccc([N+](=O)[O-])o2)nc2ccccc12 | -25 | ? | 18µM* | 18µM* | 10% | -39%
CSc1ccccc1NC(=S)N/N=C/c1cccn1Cc1ccc(F)cc1 | 28 | 0% | 23µM* | ? | 6% | ?
CN(C)c1ncc2nc(-c3cccc(C#N)c3)c(=O)n(C[C@H]3CCCO3)c2n1 | · | · | 0% | -6% | · | ·
CCOC(=O)Cn1c(=N)n(Cc2ccccc2)c2ccccc21 | -8 | -1% | -25% | -6% | -11% | 7%
CCSc1ccccc1C(=O)Nc1ccc([N+](=O)[O-])cc1OC | 0 | 1% | 21µM* | ? | 2% | -4%
COc1ccc(F)c(CN2CCOc3ccc(CN4CCCCC4CO)cc3C2)c1 (configuration not stated) | · | · | -19% | -1%[9.04 µM] | · | ·
SMILES | IL1B secr inh | SW480 rerep | TDP1 cell noCPT | TDP1 cell CPT | BCR signal inh | MCF10A rereplic
CCOC(=O)c1cc2c(=O)n3ccccc3nc2n(CCCOC)c1=NC(=O)c1cccnc1 | · | · | · | · | 3% | ·
O=C(N1CCOCC1)C12OC3CC(CC(C3)O1)O2 | 18 | · | -11% | -2% | · | ·
Cn1cccc1C(=O)N1CCC2(CCCN(Cc3ccncc3)C2)CC1 | · | · | -28% | 10% | · | ·
O=C(OCCN1C(=O)c2ccccc2C1=O)c1cc(S(=O)(=O)N2CCOCC2)ccc1Cl | -17 | 2% | 3% | 9% | 0% | 7%
O=C(COC(=O)[C@@H]1CCCN1S(=O)(=O)c1ccc(Cl)cc1)NCC(F)(F)F | 1 | -8% | -12% | -2% | 3% | 6%
O=C(NC1CCN(Cc2ccccc2)CC1)c1cccc(NS(=O)(=O)c2ccc(Br)cc2)c1 | ? | 2% | ? | 18µM* | · | 12%
c1ccc2c(c1)Nc1cc3ccccc3cc1S2 | 4 | 3% | -10% | 3% | 6% | ?
COCc1cccc(-c2csc(C(O)c3ccc(F)c(OC)c3)n2)c1 (configuration not stated) | 0 | · | 21µM* | 8.2µM* | · | ·
CC(C)c1ccc(Nc2c(-c3ccccn3)nc3ccccn23)cc1 | · | · | 2.1µM* | 9.2µM* | · | ·
CC(C)(Oc1ccc(C2CCCc3ccccc32)cc1)C(=O)O (configuration not stated) | · | -11% | -9% | 0% | · | -2%
CCOC(=O)c1ccc(N=C2SC(C(=O)Nc3ccc(C(=O)O)cc3)CC(=O)N2Cc2cccs2)cc1 (configuration not stated) | -17 | 0% | ? | ? | ? | 7%
CCOC(=O)c1c(C)oc2nc(C)nc(N3CCN(c4ccccc4)CC3)c12 | · | · | 15µM* | 9.2µM* | · | ·
Cc1cccc(CCNC(=O)c2nn(C)c3c2CSc2ccccc2-3)c1 | · | · | ? | -26% | · | ·
CN(C)c1ccnc2sc3c(SCc4ccc(Cl)cc4)ncnc3c12 | 25 | -1% | 13µM* | 16µM* | -2% | 9%
CC1CCN(c2ccccc2NC(=O)c2ccc([N+](=O)[O-])o2)CC1 | 32 | 0% | ? | ? | -2% | 1%
CCc1cccc(NC(=O)c2nc(-c3ccncc3)no2)c1 | · | · | -19% | ? | · | ·
O=[N+]([O-])c1ccc(-c2csc(Nc3ccccc3)n2)cc1 | · | · | 13µM* | ? | · | ·
